About 83,000 compounds went through this panel and 20% of them were active in at least one assay; those are over-represented in the sample as a whole.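 The test compound was applied at a single concentration to cells in 96-well plates for 48 hours, and percent growth was recorded.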 Unmarked numbers belong to inactive results. Activity calls are given as the source filed them. The calls were made as follows: active = growth percent below 10; inactive = the rest.
Assays:
Assay in all cases: NCI-60 one-dose screen, 48 h (100 = growth as untreated, 0 = no growth, -100 = all killed)
Details in all cases: 10 µM unless noted
SR leukemia = system: SR leukemia
RPMI-8226 leukemia = system: RPMI-8226 leukemia
OVCAR-8 ovarian = system: OVCAR-8 ovarian
OVCAR-5 ovarian = system: OVCAR-5 ovarian
OVCAR-4 ovarian = system: OVCAR-4 ovarian
SK-OV-3 ovarian = system: SK-OV-3 ovarian
IGROV1 ovarian = system: IGROV1 ovarian
OVCAR-3 ovarian = system: OVCAR-3 ovarian
NCI/ADR-RES ovarian = system: NCI/ADR-RES ovarian
HS 578T breast = system: HS 578T breast

Row | Compound | growth (SR leukemia) | growth (RPMI-8226 leukemia) | growth (OVCAR-8 ovarian) | growth (OVCAR-5 ovarian) | growth (OVCAR-4 ovarian) | growth (SK-OV-3 ovarian) | growth (IGROV1 ovarian) | growth (OVCAR-3 ovarian) | growth (NCI/ADR-RES ovarian) | growth (HS 578T breast)
1 | O=C(CC(O)c1ccncc1)c1ccccc1 (configuration not stated) | 82.1% | 97.9% | -36.8% (active) | 104% | -29.2% (active) | 41.9% | 18% | -60.5% (active) | 65.2% | 
2 | CCn1cc(C(=O)O)c(=O)c2cc(F)c(N3CCN(S(=O)(=O)c4cccc5ccccc45)CC3)cc21 | 2.85% (active) | 6.47% (active) | 8.43% (active) | 15.5% | 23.9% | 15.6% | 13.7% | -6.25% (active) | 21.4% | 
3 | COC1=CC(c2ccc[nH]2)=N/C1=C\c1[nH]c(C)c(C(=O)CCCCC(=O)Oc2ccc3c(c2)CCC2C3CC[C@]3(C)[C@@H](O)CC[C@@H]23)c1C (some centres not stated) | 23.2% | 45% | 70.8% | 65.6% | 48.6% | 90% | 70.7% |  | 82.4% | 54.3%
4 | O=C1Nc2ccc(Br)cc2C1=N/C=c1\[nH]c(=O)/c(=C/c2ccc(Cl)cc2)s1 | 81.6% | 98.2% | 93.6% | 106% | 108% | 91.4% | 105% |  | 104% | 100%
5 | CC(=O)Nc1nc(C(=O)N2N=C(C)/C(=C/c3cccs3)C2=O)cs1 | 91.9% | 97.4% | 103% | 115% | 106% | 99.4% | 97.1% |  | 112% | 114%
6 | COc1cccc(-c2nc3sccn3c2-c2ccnc(NCCCNS(=O)(=O)c3ccc(F)cc3)n2)c1 | 28.9% | 17.4% | 17.3% | 116% | 25.2% | 72.7% | 34.6% | 37.4% | 15.5% | 
7 | COc1cc(Cn2c(SCC(=O)Nc3cc(OC)c(OC)c(OC)c3)nc3ccccc3c2=O)cc(OC)c1OC | 66.6% | 96% | 81% | 88.8% | 89.8% | 51.2% | 72.6% |  | 99.5% | 48.4%
8 | N#Cc1c(NC(=O)c2ccc([N+](=O)[O-])o2)[n+]([O-])c2cc(F)c(F)cc2[n+]1[O-] | 77.3% | 111% | 68% | 108% | 102% | 129% |  | 122% | 102% | 158%
9 | O=S(=O)(c1ccccc1)n1ccc(-c2ccc3c(c2)CCO3)n1 | 73.3% | 62.4% | 84% | 103% | 70.1% | 104% | 75.7% |  | 76% | 102%
10 | COc1cc(Cn2c(SCC(=O)Nc3ccc(Cl)cc3)nc3ccccc3c2=O)cc(OC)c1OC | 46.9% | 28.6% | 62.9% | 82.2% | 53.4% | 68.2% | 41.6% |  | 51.9% | 
11 | CC[C@]1(O)C[C@@H]2CN(Cc3c([nH]c4ccccc34)[C@@](C(=O)OC)(c3cc4c(cc3OC)N(C)[C@H]3[C@@](O)(C(=O)OC)[C@H](OC(C)=O)[C@]5(CC)[C@@H]6C[C@@H]6CN6CC[C@]43[C@@H]65)C2)C1 | 2.3% (active) | 48.8% | 11.9% | 51% | 34.9% | 15.2% | 37.2% |  | 93.8% | 16.8%
12 | COc1cc(CNC(=O)CSc2nc3ccccc3c(=O)n2Cc2cc(OC)c(OC)c(OC)c2)cc(OC)c1OC | 123% | 102% | 96.4% | 102% | 103% | 108% | 97.9% |  | 103% | 110%
13 | O=C1C2=C(C(=O)c3c(O)ccc(O)c31)N(c1cccnc1)Cc1ccccc1O2 | -10.1% (active) | -8.47% (active) | 2.92% (active) | -39.6% (active) | -95% (active) | 53.8% |  | -89.5% (active) | 13.4% | 26.1%
14 | N#Cc1ncc(-c2ccc(F)c(F)c2F)c(NC2CCCCCC2)n1 | 69.5% | 63.1% | 86.1% | 94.2% | 81.1% | 95.8% | 83.8% |  | 83.8% | 75.9%
15 | Clc1ccc(/C=C/c2nc(N3CCOCC3)c3nc(Cl)c(Cl)cc3n2)cc1 | 98% | 102% | 108% | 110% | 128% | 105% | 117% |  | 98.5% | 104%
16 | Nc1c(C(=O)Nc2ccccc2)sc2nc3c(cc12)CCCCC3 | 17% | -29.6% (active) | 17.9% | 43.8% | 15.3% | 17.1% | 36.2% |  | 2.18% (active) | 
17 | CCCn1c(=S)sc2c(Cl)nc(C)nc21 | 123% | 99.1% | 105% | 109% | 85.5% | 90.5% |  | 88.6% | 106% | 36.8%
18 | CCC1CCc2nc3sc(C(=O)Nc4ccccc4F)c(N)c3cc2C1 (configuration not stated) | 16.8% | 47.5% | 83.3% | 87.6% | 90.9% | 80.7% | 88.3% |  | 62.5% | 70%
19 | COc1cc(C(=O)OCCCCCCCCCCC[P+](c2ccccc2)(c2ccccc2)c2ccccc2)ccc1O | -58.7% (active) | -9.32% (active) | -62% (active) | 22.6% | -11.2% (active) | -1.8% (active) | 11.6% |  | 50.6% | -13.3% (active)
20 | COC1=CC(c2ccc[nH]2)=N/C1=C\c1[nH]c(C)c(C(=O)CCC(=O)Oc2ccc3c(c2)CCC2C3CC[C@]3(C)[C@@H](O)CC[C@@H]23)c1C (some centres not stated) | -17.6% (active) | -12.2% (active) | -3.79% (active) | 27.7% | 43.1% | 51.1% | 16.8% |  | 8.32% (active) | 20.4%
21 | COC1=CC(c2ccc[nH]2)=N/C1=C\c1[nH]c(C)c(C(=O)CCCCC(=O)Nc2ccccc2)c1C | 44% | 126% | -46.4% (active) | 64.4% | 54.4% | 77.5% |  | 40.6% | 32.9% | 82.2%
22 | COc1ccc(NC(=O)CSc2nc3ccccc3c(=O)n2Cc2cc(OC)c(OC)c(OC)c2)cc1 | 82.3% | 86% | 91.9% | 102% | 82.8% | 97% | 99% |  | 84% | 96.1%
23 | CCCCCc1c(C)[nH]c(/C=c2\[nH]/c(=C3/C=c4ccccc4=N3)cc2OC)c1C | -20.3% (active) | -49.5% (active) | -41.9% (active) | -7.96% (active) | 4.16% (active) | -17.2% (active) | -4.01% (active) |  | -20.6% (active) | -37.1% (active)
24 | COc1ccc2c(c1)C(=O)/C(=C/c1ccc(O)cc1)O2 | 74.1% | 35.1% | 93.1% | 103% | 85.2% | 104% |  | 48.7% | 104% | 73.5%
25 | COc1ccc(/C=C2\C(=O)N(C(=O)c3csc(NC(C)=O)n3)N=C2C)cc1 | 82.2% | 98.4% | 96% | 110% | 109% | 100% | 95.9% |  | 105% | 111%
26 | O=c1oc2cc(OS(=O)(=O)c3ccc(F)cc3)ccc2c2c1CCCCC2 | 53.7% | 34.8% | 77.6% | 66.2% | 58.1% | 95.9% | 95.2% | 77.8% | 51.1% | 
